ELG1 repair inh = inhibitors of ELG1-dependent DNA repair in HEK293T cells | HEK293T ELG1-luciferase reporter, luminescence, 16 h; DNA damage induced by 5-fluorouridine | Potency, µM (doses to about 46.1 µM), without a hit: top-dose activity change, negative = inhibition, hits mostly inhibitors | 2.3% of 330,000 active; also: potency is read from the fitted curve at half-maximal effect; nearly all actives have a fitted effect of over 55% in size
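In this reporter screen, reduction of luminescence relative to DMSO vehicle indicated activity. Compounds and 5-fluorouridine were added together to 2,000 cells per well, incubated for 16 hr at 37 °C, then developed with ONE-Glo.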
RORg inh = blocks mouse ROR gamma transcriptional activity. Drosophila S2 Gal4-RORgamma UAS-luciferase reporter, 20 h. 5.4% of 310,000 active. P51450. Potency, µM (doses to about 53.6 µM), for inactives: at the highest dose activity change, negative = inhibition, usual class: inhibitors; also: potency is read from the fitted curve at half-maximal effect; nearly all actives have a fitted effect of over 60% in size
Target sequence (P51450 whole entry, looked up, the tested form may be a part): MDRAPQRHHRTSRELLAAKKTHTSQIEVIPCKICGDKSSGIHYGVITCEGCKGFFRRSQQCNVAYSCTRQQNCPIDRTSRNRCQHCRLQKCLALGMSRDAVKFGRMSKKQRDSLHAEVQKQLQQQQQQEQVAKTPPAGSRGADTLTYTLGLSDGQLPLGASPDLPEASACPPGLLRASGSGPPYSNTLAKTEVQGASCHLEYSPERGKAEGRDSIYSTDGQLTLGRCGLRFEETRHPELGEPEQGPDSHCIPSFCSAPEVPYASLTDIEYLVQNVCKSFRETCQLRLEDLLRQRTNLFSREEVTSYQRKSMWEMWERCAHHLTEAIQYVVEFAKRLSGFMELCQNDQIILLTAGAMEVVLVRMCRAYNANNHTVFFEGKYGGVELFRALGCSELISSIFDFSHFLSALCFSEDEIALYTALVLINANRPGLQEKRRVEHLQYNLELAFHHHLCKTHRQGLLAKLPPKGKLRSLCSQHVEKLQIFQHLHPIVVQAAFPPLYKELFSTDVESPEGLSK
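Luciferase reporter read in Schneider cells carrying Gal4-RORγ (mouse) and UAS-Photinus luciferase; cells given compound 1 h before 700 uM copper sulfate induction, then incubated 20 h at ambient temperature.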
IL1B secr inh = inflammasome signaling inhibition, IL-1 beta readout; THP-1 LPS/ATP IL-1B secretion, AlphaLISA, 16 h; hits give low values; activity change, % at 57.5 µM; AID 743279; 4.7% of 360,000 active; in the data active = activity change below about -50%; inconclusive = mostly about -30% to -49%
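Secreted IL-1B measured by AlphaLISA bead assay after 16 h compound exposure of THP-1 cells; compounds (final up to 57.5 uM) added 1 h before LPS (250 ng/mL) and ATP (1.25 mM) stimulation; lower signal means less secretion.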
Gal4-VP16 FLuc = inhibits Gal4-VP16 luciferase reporter, ROR gamma counter-screen; Drosophila S2 Gal4-VP16 UAS-luciferase, luminescence, 20 h; Potency, µM (titrated, usually from 53.6 µM), for the others: at the top dose activity, negative = inhibition, most hits filed as inhibitors; 3.5% of 310,000 active;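 also: Gal4-VP16 expression switched on by copper sulfate through the metallothionein promoter; potency is read from the fitted curve at half-maximal effect; nearly all actives have a fitted effect of over 50% in size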
TDP1 cell noCPT = qHTS for Inhibitors of human tyrosyl-DNA phosphodiesterase 1 (TDP1): qHTS in cells in absence of CPT. DT40 Tdp1-/- hTDP1 cells, no CPT, ATP luminescence, 48 h. Potency, µM (series often up to 46.2 µM), for inactives: at the top dose activity change, negative = growth inhibition, hits mostly inhibitors. 15% of 420,000 active. AID 686978, 2013; also: potency is read from the fitted curve at half-maximal effect; nearly all actives have a fitted effect of over 55% in size
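Seeded 400 DT40-hTDP1 cells/well (vehicle DMSO, no 20 nM CPT); pinned compounds; ≥48 hr at 37 °C; CellTiter-Glo luminescence as viability measure.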
DT40 TDP1 CPT = growth inhibition of DT40 Tdp1-/-;hTDP1 cells with camptothecin (screen for TDP1 inhibitors). chicken DT40 Tdp1-/-;hTDP1 cells + 20 nM CPT, ATP luminescence, 48 h. AID 686979. 12% of 420,000 active. Potency, µM (titrated, usually from 46.2 µM), inactives show at the top dose activity change, negative = growth inhibition, hits mostly inhibitors; also: potency is read from the fitted curve at half-maximal effect; nearly all actives have a fitted effect of over 55% in size
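Chicken DT40 Tdp1-/- cells complemented with human TDP1, 400 cells/well, exposed to compounds plus 20 nM camptothecin for at least 48 h at 37 C; viability read as ATP content by CellTiter-Glo luminescence.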
The depositor's hits bear a star; ? = inconclusive; · = no result shown; [ ] = remark or other dose. The list is not random: actives were taken first. Their share in the collection is about 21%. Unless noted, calls follow the shape of the dose curve; as a rule, active = well fitted curve in the direction sought with a large enough effect; inconclusive = small, poorly fitted or top-dose-only effect, or another doubt; inactive = no such curve, though single readings can be large; an effect the other way counts as inactive or inconclusive. % is scaled to controls: 0 for no effect and ±100 for the full control effect.

SMILES	ELG1 repair inh	RORg inh	IL1B secr inh	Gal4-VP16 FLuc	TDP1 cell noCPT	DT40 TDP1 CPT
CCOCCCn1c(=N)c(S(=O)(=O)c2ccccc2)cc2c(=O)n3cc(C)ccc3nc21	17%	-6%	21	6%	16µM*	?
CC1CCN(S(=O)(=O)c2ccc(C(=O)N3CCCC(C(F)(F)F)C3)cc2)CC1 (stereo unspecified)	-14%	·	?	·	?	18µM*
Cc1ccc(O)c(NC(=O)c2cc(-c3cccs3)on2)c1	?	-6%	-67*	?	-25%	3%
O=C1OCCN1C(=O)[C@H]1[C@H](c2ccc(F)cc2)C(c2ccc(F)cc2)=NN1c1ccc(Br)cc1	?	2%[40.7 µM]	-61*	19%[40.7 µM]	?	?
CC(=O)c1ccc(NC(=O)CN(C)S(=O)(=O)c2cc3c(cc2C)NC(=O)CO3)cc1	·	·	·	·	?	-15%
C/C(=N\NC(=O)c1ccc(C)cc1C)c1ccc(-n2ccnc2)cc1	15%	-17%	4	-5%	-11%	-23%
CCN(C(=O)CSc1nc2ccccc2n1CC(=O)Nc1ccc(F)cc1F)c1ccccc1	·	·	·	·	15µM*	23µM*
CCOC(=O)C1CCCN(C(=O)c2ccc(S(=O)(=O)NCc3ccco3)cc2)C1 (stereo unspecified)	-2%	·	5	·	-29%	?
COc1ccc(-c2cn3nc(N4CCCC(C(=O)Nc5cccc(OC)c5)C4)sc3n2)cc1 (stereo unspecified)	·	·	·	·	23µM*	21µM*
O=C(NCc1cccnc1)c1ccc(N2CCOCC2)c([N+](=O)[O-])c1	0%	-7%	47	-3%[10 µM]	16µM*	?
CCOC(=O)C1CCCN(C(=O)c2cccc(NC(=O)c3nsc4ccccc34)c2)C1 (stereo unspecified)	·	·	·	·	21µM*	21µM*
CCCCC[C@H](O)/C=C/C=C\C/C=C\CCCCCCC(=O)O	·	3%	·	-2%	·	·
CCCNC(=S)N1CCN(c2nc(C)nc3sc4c(c23)CCCC4)CC1	?	?	-74*	-12%	?	?
N=c1c2c(-c3ccccc3)c(-c3ccccc3)n(Cc3ccco3)c2ncn1Cc1ccccc1	?	?	-15	?	-9%	-27%
CCC(C)(C)NC(=O)c1cc(S(=O)(=O)N2CCc3ccccc32)cn1C	-10%	?	21	?	15µM*	21µM*
Nc1ccc(S(=O)(=O)NNC(=O)C(=O)NNc2ccccc2)cc1	17%	9%[10 µM]	-12	-4%	-11%	-25%
COCCN(Cc1cc2cc(C)ccc2n2nnnc12)C(=S)Nc1ccc(OC)cc1	·	·	9	·	?	?
O=c1cc(O)n(-c2ccccc2F)c(=S)[nH]1	4%	2%	-2	1%	1%	-14%
COC(=O)c1ccc(C(NC(=O)OCc2ccccc2)/C(C)=C/[C@@H](C)C(=O)NCc2nc3ccccc3s2)cc1 (stereo partly specified)	·	44%	·	-1%	·	·
CC(NC(=S)NC1CCCCC1)c1ccccc1 (stereo unspecified)	-6%	-18%[1.91 µM]	26	?	?	?
O=C(c1ccc(Cl)cc1)C1CCCN(Cc2cccn2-c2ccccn2)C1 (stereo unspecified)	?	-10%	-80*	1%	?	9.2µM*
CCN(CC)c1nc2c(S(=O)(=O)c3ccc(C)cc3)nnn2c2ccsc12	·	·	·	·	-19%	-5%
CC(C)(C)S(=O)N1Cc2cc(C(=O)NCc3ccc4c(c3)OCO4)nc(-c3cccc(-c4ccccc4)c3)c2[C@@H]1CCO (stereo partly specified)	·	·	-28	·	?	23µM*
CN(Cc1ccc(Cl)cc1Cl)C(=O)CNC(=O)c1ccc2c(c1)OCO2	2%	·	-7	·	-25%	-2%
CNc1nc(-c2ccc3c(c2)CCN3C(=O)c2cccc(F)c2)cs1	?	1%	?	-10%	21µM*	23µM*
CCCCn1c(=O)c2oc3ccccc3c2n(CC(=O)Nc2ccc(CC)cc2)c1=O	·	·	·	·	?	13µM*
CC(=O)OC1CC2C(C)(C)C(O)CCC2(C)C2CC[C@]3(C)C(=CC(=O)OC3c3ccoc3)C12C (stereo partly specified)	·	-21%	·	-5%	-27%	-21%
CCOC(=O)c1c(C)[nH]c(C(=O)OCC(O)=C(C#N)c2nc3ccccc3[nH]2)c1C	·	·	38	·	?	?
Cc1ccc(-n2nnnc2SCC(=O)c2cc(C)n(-c3cc(C)on3)c2C)cc1	?	22%	12	3%	15µM*	12µM*
